A selection: hits, their analogues and other compounds. The true share with any hit is near 3%.
MITF TRPM1 inh: reduces MITF-dependent TRPM1 promoter luciferase signal; SK-MEL-5 TRPM1 promoter luciferase, 24 h; inhibition, % at 12.5 µM; hit rate 0.83% among 330,000; AID 488899;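 active means mean inhibition across replicates of 60% or more, whatever share of single replicates reaches that level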
CF NFkB block: inhibitors of cystic fibrosis induced NF-kB; KKLEB NF-kB-GFP reporter, PAF-induced, GFP fluorescence overnight; inhibition, % at 5 µM; hit rate 0.86% among 360,000; AID 588850;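 active means at least 50% inhibition at 5 µM, scaled per plate between neutral and stimulator controls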;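 further: PAF is a Pseudomonas aeruginosa culture filtrate used as stimulus; plate controls were PAF-stimulated DMSO wells for no effect and unstimulated DMSO wells for full effect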
Peg3 promoter: Peg3 promoter activity inhibition; HeLa PEG-Prom luciferase reporter, luminescence, overnight; inhibition, % at 20 µM; hit rate 1.7% among 360,000; AID 588405;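 active means inhibition of at least 50% at 20 µM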
KKLEB cytotox: reduces viability of KKLEB cystic fibrosis airway cells. activity change (cytotoxicity), % at 5 µM. hit rate 0.36% among 360,000. KKLEB CF airway cells viability, ATPlite luminescence, overnight; stronger effect = lower value; cells stimulated with P. aeruginosa culture filtrate;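 active means corrected activity change at or below -50% at 5 µM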
ABHD5 PLIN5 PPI: inhibitors of human ABHD5-perilipin-5 interaction. Split G. princeps luciferase complementation, luminescence, 4 h. inhibition, % at 4 µM. hit rate 0.78% among 360,000;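 active means inhibition above the mean inhibition across every tested compound plus 3 SD, cut at about 22% in these data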;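 further: 0% = DMSO only wells and the 100% control is not disclosed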
HIF-2a block: blocks HIF-2a reporter activity; 786-0 RCC cells HIF-2a reporter, luciferase luminescence, overnight; hit rate 0.72% among 360,000; inhibition, % at 18.8 µM; AID 624352;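 active means inhibition of the luminescence signal of 40% or more relative to plate controls, in a single-dose primary screen at 18.75 µM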
Mdm2 MdmX conf: confirmation of inhibitors of human Mdm2/MdmX interaction, set 2 | shares compounds with HIF-2a block | SaOS-2 split-luciferase Mdm2/MdmX complementation, luminescence | inhibition, % at 8 µM | hit rate 99% among 740;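 active means mean inhibition of the luminescence signal across two replicates at or above 26 percent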
Target sequence (O15151 whole entry, looked up): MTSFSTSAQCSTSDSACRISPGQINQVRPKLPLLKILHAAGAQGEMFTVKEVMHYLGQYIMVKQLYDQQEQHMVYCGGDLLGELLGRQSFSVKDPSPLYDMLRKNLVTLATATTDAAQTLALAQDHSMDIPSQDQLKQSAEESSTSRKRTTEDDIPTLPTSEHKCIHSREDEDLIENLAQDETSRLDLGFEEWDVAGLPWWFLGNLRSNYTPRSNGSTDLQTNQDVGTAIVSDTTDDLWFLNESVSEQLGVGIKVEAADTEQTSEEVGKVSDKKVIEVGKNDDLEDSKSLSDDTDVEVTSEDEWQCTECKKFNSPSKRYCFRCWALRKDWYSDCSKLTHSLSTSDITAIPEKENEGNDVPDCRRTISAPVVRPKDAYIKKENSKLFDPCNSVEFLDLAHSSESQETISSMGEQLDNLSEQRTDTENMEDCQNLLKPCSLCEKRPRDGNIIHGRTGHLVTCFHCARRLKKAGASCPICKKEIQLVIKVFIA
Target sequence (Q00987 whole entry, looked up): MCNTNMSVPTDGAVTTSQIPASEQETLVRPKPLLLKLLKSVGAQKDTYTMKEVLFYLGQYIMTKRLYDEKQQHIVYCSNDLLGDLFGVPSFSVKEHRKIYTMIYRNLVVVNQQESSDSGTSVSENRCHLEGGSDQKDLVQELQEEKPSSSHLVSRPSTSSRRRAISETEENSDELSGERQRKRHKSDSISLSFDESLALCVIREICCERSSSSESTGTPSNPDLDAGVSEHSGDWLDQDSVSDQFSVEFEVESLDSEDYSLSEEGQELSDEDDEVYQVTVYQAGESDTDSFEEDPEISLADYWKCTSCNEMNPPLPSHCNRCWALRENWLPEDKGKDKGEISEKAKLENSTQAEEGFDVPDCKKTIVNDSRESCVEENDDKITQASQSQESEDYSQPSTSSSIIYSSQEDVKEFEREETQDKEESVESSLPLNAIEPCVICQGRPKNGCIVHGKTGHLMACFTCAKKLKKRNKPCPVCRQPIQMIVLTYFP
HIF-2a conf: HIF-2a inhibition, single concentration confirmation. shares compounds with HIF-2a block. 786-0 RCC cells, HIF-2a luciferase reporter luminescence, overnight. inhibition, % at 18.8 µM. hit rate 56% among 1,800. AID 651580;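 active means mean inhibition across four replicates of at least 40 percent at the single tested concentration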
HIF-1a cs: inhibits HIF-1a reporter, a counter-screen for HIF-2a inhibitors; shares compounds with HIF-2a block; MiaPaCa-2 HIF-1a luciferase reporter, desferoxamine, overnight; inhibition, % at 18.8 µM; hit rate 72% among 1,800; AID 651589;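 active means mean inhibition of the reporter signal across four replicates at the single tested dose of 50% or more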
* = called active by the depositor.

Screening O=C(NCc1ccccc1)C(c1ccccc1)N(C(=O)c1csnn1)c1ccccc1 (stereo not given) returned MITF TRPM1 inh 9, CF NFkB block 19, Peg3 promoter 31, KKLEB cytotox -6, ABHD5 PLIN5 PPI 0 and HIF-2a block 18.
`Cc1ccc(Cl)cc1NS(=O)(=O)c1ccccc1` gave MITF TRPM1 inh 11, CF NFkB block 10, Peg3 promoter -1, KKLEB cytotox 6, ABHD5 PLIN5 PPI 3 and HIF-2a block 4.
For Cc1nn(-c2ccccc2)c(Cl)c1/C=N/Nc1ccc(Cl)c(C(=O)O)c1 the results were MITF TRPM1 inh 55, CF NFkB block -4, Peg3 promoter -18, KKLEB cytotox 6, ABHD5 PLIN5 PPI -5, HIF-2a block 61*, HIF-2a conf 56* and HIF-1a cs -56.
Screening O=C(NC(=S)Nc1cccc(O)c1)C12CC3CC(CC(C3)C1)C2 returned CF NFkB block -2, Peg3 promoter -237, KKLEB cytotox 12, ABHD5 PLIN5 PPI -18 and HIF-2a block -185.
`COC(=O)COc1ccc(S(=O)(=O)NCc2ccc3c(c2)OCO3)cc1` gave MITF TRPM1 inh -7, CF NFkB block 7, Peg3 promoter 13, KKLEB cytotox -4, ABHD5 PLIN5 PPI 0 and HIF-2a block 23.
Screening C[C@H]1CN([C@@H](C)CO)C(=O)c2cccc(NC(=O)Nc3ccc(C(F)(F)F)cc3)c2O[C@@H]1CN(C)C(=O)Nc1ccc(F)cc1 returned MITF TRPM1 inh -10, CF NFkB block 6, Peg3 promoter 34, KKLEB cytotox -7, ABHD5 PLIN5 PPI 10 and HIF-2a block -14.
`COc1ccc(C(=O)/C=C/C(=O)N(CC(=O)NCCC(C)C)Cc2cccs2)c(O)c1` gave MITF TRPM1 inh 84*, CF NFkB block -20, Peg3 promoter 105*, KKLEB cytotox -3, ABHD5 PLIN5 PPI 12, HIF-2a block 96*, HIF-2a conf 91* and HIF-1a cs 56*.
`NC(=O)c1sc2nc3c(c(-c4cccs4)c2c1N)CCCCC3` gave MITF TRPM1 inh -1, CF NFkB block 91*, Peg3 promoter 14, KKLEB cytotox -51*, ABHD5 PLIN5 PPI 2, HIF-2a block 34 and Mdm2 MdmX conf 95*.
For CCN(C(=O)CSc1nnc(-c2ccc(F)cc2)n1C)C1CCS(=O)(=O)C1 (stereo not given) the results were MITF TRPM1 inh -12, CF NFkB block 2, Peg3 promoter -21, KKLEB cytotox -7, ABHD5 PLIN5 PPI -8 and HIF-2a block 18.
O=C(OCn1ncc(Cl)c(Cl)c1=O)c1ccc(F)cc1 was read as Mdm2 MdmX conf 103*.
`O=C(NC1CCCCC1)C(c1cccnc1)N(C(=O)c1csnn1)c1ccc(F)cc1` (stereo not given) gave MITF TRPM1 inh 0, CF NFkB block -9, Peg3 promoter 5, KKLEB cytotox 3, ABHD5 PLIN5 PPI -4 and HIF-2a block 11.
`CC(=O)C1(C)CCC2C3C=C(C)C4=CC(=O)CCC4(C)C3CCC21C` (stereo not given) gave MITF TRPM1 inh 3, CF NFkB block -1, Peg3 promoter 3, KKLEB cytotox 16, ABHD5 PLIN5 PPI -5 and HIF-2a block 8.
Screening CC(=O)c1ccc(NC(=O)c2cnn3ccccc23)cc1 returned CF NFkB block -25, Peg3 promoter 25, KKLEB cytotox 15, ABHD5 PLIN5 PPI -7, HIF-2a block 75*, HIF-2a conf 86* and HIF-1a cs 47.
`NC(Cc1ccccc1)c1csc(NC(=O)c2cccc(OC(F)(F)F)c2)n1` (stereo not given) gave CF NFkB block -10, Peg3 promoter 99*, KKLEB cytotox -11, ABHD5 PLIN5 PPI -15, HIF-2a block 65*, HIF-2a conf 6 and HIF-1a cs 106*.
Screening COc1ccc(/C=N/Nc2cc(C)nc3ccc(OC)cc23)c(OC)c1 returned MITF TRPM1 inh 85*, CF NFkB block -105, Peg3 promoter 107*, KKLEB cytotox -11, ABHD5 PLIN5 PPI 11, HIF-2a block 92* and Mdm2 MdmX conf 103*.
`CC(C)C(=O)N1CCN(c2ccc(NC(=O)c3ccc([N+](=O)[O-])o3)cc2)CC1` gave MITF TRPM1 inh 92*, CF NFkB block 90*, Peg3 promoter 112*, KKLEB cytotox -47, ABHD5 PLIN5 PPI 3, HIF-2a block 89*, HIF-2a conf 54* and HIF-1a cs 98*.
`COc1ccc(C)cc1S(=O)(=O)N1CCCC(N2CCN(c3ccccc3)CC2)C1` (stereo not given) gave CF NFkB block 7, Peg3 promoter 12, KKLEB cytotox 2, ABHD5 PLIN5 PPI -4 and HIF-2a block 19.
For COc1ccc(Cl)cc1N(CC(=O)N(C)C)S(=O)(=O)c1ccc(C)c([N+](=O)[O-])c1 the results were MITF TRPM1 inh 6, CF NFkB block -10, Peg3 promoter 8, KKLEB cytotox 5, ABHD5 PLIN5 PPI 0 and HIF-2a block 12.
For CN1CCN(c2ccc(NC(=O)c3ccc([N+](=O)[O-])o3)cc2Cl)CC1 the results were MITF TRPM1 inh 79*, CF NFkB block 80*, Peg3 promoter 100*, KKLEB cytotox 0, ABHD5 PLIN5 PPI 1, HIF-2a block 57*, HIF-2a conf 56* and HIF-1a cs 59*.
Screening N=c1c2c(-c3ccccc3)c(-c3ccccc3)n(Cc3ccco3)c2ncn1CCCn1ccnc1 returned MITF TRPM1 inh 88*, CF NFkB block 21, Peg3 promoter 66*, KKLEB cytotox -20, ABHD5 PLIN5 PPI 13, HIF-2a block 69*, HIF-2a conf 16 and HIF-1a cs 74*.
O=C(NNc1nc2ccccc2o1)c1ccccc1 was read as CF NFkB block -5, Peg3 promoter -20, KKLEB cytotox -8, ABHD5 PLIN5 PPI 3, HIF-2a block 47*, HIF-2a conf 80* and HIF-1a cs -26.
Screening COc1ccc(/C=C2/C(=O)ON=C2C)cc1Br returned CF NFkB block -10, Peg3 promoter 10, KKLEB cytotox 8, ABHD5 PLIN5 PPI -12 and HIF-2a block 7.
For CC(C)n1c(SCc2cc(=O)[nH]c3ccccc23)nc2c1c(=O)n(C)c(=O)n2C the results were MITF TRPM1 inh 2, CF NFkB block 11, Peg3 promoter 17, KKLEB cytotox -5, ABHD5 PLIN5 PPI 0 and HIF-2a block 6.

Source: PubChem (several laboratories)
